Reference: PubChem BioAssay (NCI)
This is part of a sample that, as a whole, favours compounds with a hit. Of some 83,000 tested, about 20% had one in any assay.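 96-well plates, one dose, 48 hours. Percent growth reported; active if below 10.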 The source made the active and inactive calls.

Assays:
Assay in all cases: NCI-60 one-dose screen, 48 h (100 = growth as untreated, 0 = no growth, -100 = all killed)
K-562 leukemia = conditions: 10 µM unless noted
MALME-3M melanoma = conditions: 10 µM unless noted
MDA-MB-231 breast = conditions: 10 µM unless noted
RXF 393 renal = conditions: 10 µM unless noted
SF-268 CNS = conditions: 10 µM unless noted
SF-295 CNS = conditions: 10 µM unless noted
SF-539 CNS = conditions: 10 µM unless noted
UACC-257 melanoma = conditions: 10 µM unless noted
M14 melanoma = conditions: 10 µM unless noted
HCT-15 colon = conditions: 10 µM unless noted
HT29 colon = conditions: 10 µM unless noted
SNB-75 CNS = conditions: 10 µM unless noted
SNB-19 CNS = conditions: 10 µM unless noted
U251 CNS = conditions: 10 µM unless noted
PC-3 prostate = conditions: 10 µM unless noted
SK-MEL-5 melanoma = conditions: 10 µM unless noted
UACC-62 melanoma = conditions: 10 µM unless noted
LOX IMVI melanoma = conditions: 10 µM unless noted
SK-MEL-28 melanoma = conditions: 10 µM
SK-MEL-2 melanoma = conditions: 10 µM unless noted

Measured: growth

Nc1no[n+]([O-])c1-c1nnc2c(n1)-c1ccccc1C2=O
active: K-562 leukemia -14.9% | UACC-257 melanoma -11.9% | HCT-15 colon -71.4%
inactive: MALME-3M melanoma 64% | MDA-MB-231 breast 67.8% | RXF 393 renal 91.2% | SF-268 CNS 76.5% | SF-295 CNS 86.7% | SF-539 CNS 81.8% | M14 melanoma 18.9% | HT29 colon 57.1% | SNB-75 CNS 95% | SNB-19 CNS 84.5% | U251 CNS 88% | PC-3 prostate 33.6% | SK-MEL-5 melanoma 19.7% | UACC-62 melanoma 64.3% | LOX IMVI melanoma 27.5% | SK-MEL-28 melanoma 81.4% | SK-MEL-2 melanoma 86.9%

Cn1cc([C@@H]2Nc3ccc4[nH]ncc4c3[C@H]3[C@H]4CCC(C4)[C@H]32)c(C(F)(F)F)n1
inactive: K-562 leukemia 15.7% | MALME-3M melanoma 40.2% | MDA-MB-231 breast 61.6% | RXF 393 renal 53.4% | SF-268 CNS 53% | SF-295 CNS 37.7% | SF-539 CNS 41.1% | UACC-257 melanoma 50.1% | M14 melanoma 27.5% | HCT-15 colon 30.8% | HT29 colon 16% | SNB-75 CNS 13.1% | SNB-19 CNS 50.7% | U251 CNS 42.5% | PC-3 prostate 52.1% | SK-MEL-5 melanoma 30.5% | UACC-62 melanoma 30.4% | LOX IMVI melanoma 44.2% | SK-MEL-28 melanoma 62% | SK-MEL-2 melanoma 21.1%

COc1cc(/C=C2\CCC/C(=C\c3cc(CN4CCCCC4)c(O)c(OC)c3)C2=O)cc(CN2CCCCC2)c1O
inactive: K-562 leukemia 38.8% | MALME-3M melanoma 90.3% | MDA-MB-231 breast 69.3% | RXF 393 renal 61.7% | SF-268 CNS 73.5% | SF-295 CNS 96.8% | SF-539 CNS 73% | UACC-257 melanoma 95.4% | M14 melanoma 99% | HCT-15 colon 52.3% | HT29 colon 13.3% | SNB-75 CNS 89.8% | SNB-19 CNS 80.7% | U251 CNS 70.1% | PC-3 prostate 82.7% | SK-MEL-5 melanoma 92.6% | UACC-62 melanoma 91.5% | LOX IMVI melanoma 66.9% | SK-MEL-28 melanoma 93.6% | SK-MEL-2 melanoma 101%

COc1cc2nc(-c3cnc(N(C)C)nc3)nc(NC3CCN(Cc4ccccc4)CC3)c2cc1OC
active: K-562 leukemia -40.4% | MALME-3M melanoma -74.4% | MDA-MB-231 breast -87.7% | RXF 393 renal -78.6% | SF-268 CNS -60% | SF-295 CNS -92% | SF-539 CNS -92.9% | M14 melanoma -80.6% | HCT-15 colon -85.9% | HT29 colon -84.4% | SNB-75 CNS -96.7% | SNB-19 CNS -79.2% | U251 CNS -87.4% | PC-3 prostate -83.2% | UACC-62 melanoma -94.5% | LOX IMVI melanoma -91.9% | SK-MEL-28 melanoma -78.7%
inactive: UACC-257 melanoma 24.1% | SK-MEL-5 melanoma 10.6% | SK-MEL-2 melanoma 89.5%

CC(C)CCNCC(O)Cn1c2ccccc2c2ccccc21 (stereo not given)
active: K-562 leukemia 1.84% | MALME-3M melanoma -12.3% | RXF 393 renal 8.43% | SF-295 CNS -40% | UACC-257 melanoma 1.45% | HT29 colon -12.7% | SNB-75 CNS -3.3% | SK-MEL-5 melanoma -20.6% | LOX IMVI melanoma 1.91%
inactive: MDA-MB-231 breast 41.6% | SF-268 CNS 30.7% | SF-539 CNS 16.1% | M14 melanoma 11.8% | HCT-15 colon 14.9% | SNB-19 CNS 24.4% | U251 CNS 14.4% | PC-3 prostate 20.2% | UACC-62 melanoma 14.1% | SK-MEL-28 melanoma 14.9% | SK-MEL-2 melanoma 13.7%

CCCCC1CCc2cccc3c(SCC(=O)N(C)c4ccc(Cl)cc4)cc[n+]1c23 (stereo not given)
inactive: K-562 leukemia 91.5% | MALME-3M melanoma 106% | MDA-MB-231 breast 109% | RXF 393 renal 128% | SF-268 CNS 113% | SF-295 CNS 106% | SF-539 CNS 110% | UACC-257 melanoma 110% | M14 melanoma 105% | HCT-15 colon 110% | HT29 colon 106% | SNB-75 CNS 109% | SNB-19 CNS 97.2% | U251 CNS 108% | PC-3 prostate 106% | SK-MEL-5 melanoma 102% | UACC-62 melanoma 96.3% | LOX IMVI melanoma 99.7% | SK-MEL-28 melanoma 105% | SK-MEL-2 melanoma 111%

O=C(/C=C/c1ccc(C(F)(F)F)cc1)c1ccc(Nc2nc(NCCO)nc(Nc3ccc(Cl)cc3)n2)cc1
active: HCT-15 colon 6.59% | HT29 colon 5.76% | U251 CNS -41.8% | LOX IMVI melanoma 0.53%
inactive: K-562 leukemia 12.5% | MALME-3M melanoma 96.3% | MDA-MB-231 breast 59.3% | RXF 393 renal 42.8% | SF-268 CNS 50.6% | SF-295 CNS 79.6% | SF-539 CNS 51.3% | UACC-257 melanoma 92.1% | M14 melanoma 54.7% | SNB-75 CNS 37.4% | SNB-19 CNS 76% | PC-3 prostate 32.9% | SK-MEL-5 melanoma 84.7% | UACC-62 melanoma 62.4% | SK-MEL-28 melanoma 73% | SK-MEL-2 melanoma 99.9%

COC(=O)c1c2c(c(C)[n+]([O-])c1C)C(=O)C=C(NCc1ccccc1)C2=O
inactive: SK-MEL-28 melanoma 14.1%
active: K-562 leukemia 1.96% | MALME-3M melanoma -96.9% | MDA-MB-231 breast -26% | RXF 393 renal -25.3% | SF-268 CNS -4.22% | SF-295 CNS -84% | SF-539 CNS -90.2% | UACC-257 melanoma -89.6% | M14 melanoma -80.1% | HCT-15 colon -68.5% | HT29 colon 5.35% | SNB-75 CNS -71.5% | SNB-19 CNS -11.4% | U251 CNS -9.66% | PC-3 prostate 4.06% | SK-MEL-5 melanoma -98.5% | UACC-62 melanoma -72.3% | LOX IMVI melanoma -28.2% | SK-MEL-2 melanoma -29.6%
